High-throughput results deposited in PubChem by National Center for Advancing Translational Sciences (NCATS).
OvCa metastasis = Primary qHTS assay for Inhibitors of ovarian cancer metastasis using an organotypic tumor microenvironment (TME) model; SKOV3ip1-GFP adhesion/invasion on 3D omental model, fluorescence; Potency, µM (top dose mostly 45.8 µM), inactives show at the top dose activity change, negative = inhibition, most hits filed as inhibitors; hit rate 0.1% among 46,000;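 note: potency is the fitted concentration of half-maximal effect; plate controls were DMSO wells for no effect and tomatine positive control wells for full effect; nearly all actives have a fitted effect of over 65% in size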
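Adhesion/invasion was scored as fixed GFP-labeled SKOV3ip1 cell counts (488/509 nm), normalized to DMSO and tomatine controls. Cancer cells in serum-free medium, with four compound doses (0.36-46 umol/L), sat 2 hr at RT then 16 hr at 37 C on a 48 hr fibroblast/mesothelial/ECM culture.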
p53null 32C tox = qHTS Screen for Compounds that Selectively Target Cancer Cells with p53 Mutations: Cytotoxicity of p53 Null Cells at the Permissive Temperature; hit rate 0.62% among 55,000; H1299-neo p53 null cells, ATP luminescence, 24 h, 32C; Potency, µM (highest dose often 46.1 µM), without a hit: at the highest dose activity change, negative = cytotoxicity, usual class: cytotoxic;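 note: potency is the fitted concentration of half-maximal effect; 0% = DMSO only and -100% = full killing by 100 µM tamoxifen; nearly all actives have a fitted effect of over 55% in size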
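AC50 values derive from Hill modelling of qHTS concentration-response data (up to 46 uM) in H1299-neo cells. Cells were treated 24 h at 32C following overnight attachment at 37C; viability was read as cellular ATP.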
p53null 39C kill = qHTS Screen for Compounds that Selectively Target Cancer Cells with p53 Mutations: Cytotoxicity of p53 Null Cells at the Nonpermissive Temperature. Potency, µM (titrated, usually from 46.1 µM), for the others: at the highest dose activity, negative = cell killing, actives largely listed as cytotoxic. H1299 p53-null (neo) cells, 39C, ATPlite viability, 24 h. hit rate 0.97% among 55,000. AID 904, 2007;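 note: potency is the fitted concentration of half-maximal effect; 0% = DMSO only and -100% = full killing by 100 µM tamoxifen; nearly all actives have a fitted effect of over 50% in size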
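Concentration-response (up to 46 uM) was run for 24 h at the nonpermissive 39C on H1299-p53A138V or H1299-neo cells. ATP content was measured with ATPlite luminescence. AC50 values were Hill-modeled after normalizing between DMSO and 100 uM tamoxifen killing.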
pS6 MEF inh = Acumen qHTS Assay for Inhibitors of the mTORC1 Signaling Pathway in MEF (Tsc2-/-, p53-/-) Cells: Sytravon | Tsc2-/- p53-/- MEF, phospho-rpS6 immunofluorescence/PI, 24 h | Potency, µM (titrated, usually from 38.3 µM), inactives show at the top dose activity change, negative = inhibition, hits mostly inhibitors | hit rate 0.78% among 44,000;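 note: potency is the fitted concentration of half-maximal effect; plate controls were DMSO for no effect and rapamycin for full effect; nearly all actives have a fitted effect of over 50% in size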
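Readout is phospho-S6 Alexa 488 signal normalized to PI per well, reported as % active cells with thresholds set from rapamycin (7.5 nM) and DMSO controls. Cells: Tsc2-/-, p53-/- MEFs, 24 hrs compound at 37 C; PI cell number serves as viability.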
S16 viability = Cell viability qHTS assay in S16 Pmp22-F2sN cells | Potency, µM (series often up to 57.5 µM), inactives show at the top dose activity change, negative = cytotoxicity, most hits filed as cytotoxic | S16 Pmp22-F2sN Schwann cells viability, CellTiter-Glo, 24 h | AID 1508642, 2021 | hit rate 0.48% among 43,000; note: potency is the fitted concentration of half-maximal effect; % is set by controls: 0 for no effect and ±100 for the full control effect; nearly all actives have a fitted effect of over 65% in size
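S16 Pmp22-F2sN Schwann cells (500-1,000/well) in phenol-red-free DMEM with 10% FBS received 23 nL compound by pin tool for 24 h at 37 °C. Viability was then read as CellTiter-Glo luminescence after 15 min at room temperature.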
PMP22 txn prim = Cell-based coincidence reporter assay to measure PMP22 gene transcription in S16 Pmp22-F2sN cells - Primary screen; S16 Pmp22-F2sN Schwann cells (luciferase reporters placed in the Pmp22 gene), FLuc/NLuc coincidence luminescence, 24 h; Potency, µM (doses to about 57.5 µM), for the others: top-dose activity change, negative = inhibition, most hits filed as inhibitors; hit rate 2% among 43,000; AID 1508649, 2021; active = clear falling dose curves in both reporters; inconclusive = both reporters move, but less clearly or upward; inactive = either reporter flat; the % is the NLuc reporter signal; note: potency is the fitted concentration of half-maximal effect; % is set by controls: 0 for no effect and ±100 for the full control effect
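Reporter cells (S16 Pmp22-F2sN, 500–1,000 per well) exposed to compounds for 24 h, 37C, 5% CO2; lysis with FLuc read after 10 min, then Stop&Glo and NLuc read after 10 min.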
NLuc sat counter = Biochemical NLuc saturation counterscreen for small molecule modulators of PMP22 gene expression - Nano-Glo assay; shares compounds with PMP22 txn prim; Secreted NLuc enzyme (filtered S16 cell medium), Nano-Glo luminescence; Potency, µM (titrated, usually from 57.5 µM), for inactives: at the highest dose activity change, negative = inhibition, usual class: inhibitors; hit rate 4% among 690; note: potency is the fitted concentration of half-maximal effect; % is set by controls: 0 for no effect and ±100 for the full control effect
NLuc Km counter = Biochemical coelenterazine-based NLuc counterscreen for small molecule modulators of PMP22 gene expression - Km assay. shares compounds with PMP22 txn prim. secreted NLuc enzyme, coelenterazine luminescence, Km conditions. Potency, µM (doses to about 57.5 µM), for inactives: top-dose activity change, negative = inhibition, hits mostly inhibitors. hit rate 5% among 690. AID 1508639, 2021; note: potency is the fitted concentration of half-maximal effect; % is set by controls: 0 for no effect and ±100 for the full control effect
FLuc counter = Biochemical FLuc counterscreen for small molecule modulators of PMP22 gene expression; shares compounds with PMP22 txn prim; purified P. pyralis FLuc, luminescence, 10 min; AID 1508640, 2021; Potency, µM (doses to about 57.5 µM), for the others: at the top dose activity, negative = inhibition, actives largely listed as inhibitors; 690 tested, under 10 active; note: % of control where 0% means no effect
Target sequence (P08659 whole entry, looked up): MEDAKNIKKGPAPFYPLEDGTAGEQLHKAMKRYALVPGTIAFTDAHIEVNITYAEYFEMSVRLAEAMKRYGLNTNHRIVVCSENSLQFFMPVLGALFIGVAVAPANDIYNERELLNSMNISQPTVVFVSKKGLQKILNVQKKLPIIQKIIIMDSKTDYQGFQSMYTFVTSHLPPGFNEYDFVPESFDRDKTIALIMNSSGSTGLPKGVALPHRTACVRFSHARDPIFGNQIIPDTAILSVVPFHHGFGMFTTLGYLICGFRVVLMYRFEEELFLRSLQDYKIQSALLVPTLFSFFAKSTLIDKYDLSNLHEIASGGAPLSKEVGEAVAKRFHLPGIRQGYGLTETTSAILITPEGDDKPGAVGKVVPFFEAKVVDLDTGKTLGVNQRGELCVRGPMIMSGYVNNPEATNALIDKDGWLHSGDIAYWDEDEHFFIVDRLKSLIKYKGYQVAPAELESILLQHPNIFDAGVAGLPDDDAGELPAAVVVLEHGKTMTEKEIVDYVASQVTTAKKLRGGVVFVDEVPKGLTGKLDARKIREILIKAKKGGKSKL
S16 viab conf = Cell viability qHTS assay in S16 Pmp22-F2sN cells - Confirmatory screen; shares compounds with PMP22 txn prim; S16 Schwann cells viability, CellTiter-Glo ATP luminescence, 24 h; Potency, µM (doses to about 57.5 µM), for inactives: at the top dose activity change, negative = viability loss, most hits filed as cytotoxic; hit rate 7% among 690; AID 1508641, 2021; note: potency is the fitted concentration of half-maximal effect; % is set by controls: 0 for no effect and ±100 for the full control effect
PMP22 txn conf = Cell-based coincidence reporter assay to measure PMP22 gene transcription in S16 Pmp22-F2sN cells - Confirmatory screen | shares compounds with PMP22 txn prim | S16 Schwann cells Pmp22-F2sN, dual luciferase, 24 h | hit rate 22% among 690 | Potency, µM (doses to about 57.5 µM), for inactives: at the highest dose activity change, negative = inhibition, usual class: inhibitors; active = clear falling dose curves in both reporters; inconclusive = both reporters move, but less clearly or upward; inactive = either reporter flat; the % is the FLuc reporter signal; note: potency is the fitted concentration of half-maximal effect
Starred values were filed as active, the others as inactive. A selection: hits, their analogues and other compounds. The true share with any hit is near 3%. Unless noted, calls come from the whole dose curve; as a rule, active = well fitted curve in the direction sought with a large enough effect; inconclusive = small, poorly fitted or top-dose-only effect, or another doubt; inactive = no such curve, though single readings can be large; an effect the other way counts as inactive or inconclusive.

For Cc1ccc(C)c(Nc2nn3c(=O)c4ccc(C(=O)NCCc5ccccc5)cc4nc3s2)c1 the results were OvCa metastasis inactive, p53null 32C tox -9%, p53null 39C kill -16%, pS6 MEF inh 1%, S16 viability 17%, PMP22 txn prim 13µM*, NLuc sat counter inconclusive, NLuc Km counter -2%, FLuc counter -1%, S16 viab conf 19µM* and PMP22 txn conf 11µM*.
For CCCCNc1oc(-c2ccc(COc3ccccc3C)o2)nc1C#N the results were OvCa metastasis -48%, p53null 32C tox -12%, p53null 39C kill inconclusive, pS6 MEF inh inconclusive, S16 viability -22% and PMP22 txn prim -12%.
Screening Cc1ccc2ncc(C(=O)c3ccc(C)c(C)c3)c(S(=O)(=O)c3ccccc3)c2c1 returned OvCa metastasis 4%, p53null 32C tox 29%, p53null 39C kill 23%, pS6 MEF inh -6%, S16 viability inconclusive and PMP22 txn prim inconclusive.
`COc1ccccc1[C@H](c1cccc2ccccc12)[C@@](C)(C#N)C(=O)N1CCC(c2cccc(C(F)(F)F)c2)CC1` gave OvCa metastasis -1%.
For COc1ccc(Nc2c3c(nc4ccccc24)CCC3)cc1Cl the results were OvCa metastasis inactive, p53null 32C tox -1%, p53null 39C kill inconclusive, pS6 MEF inh inconclusive, S16 viability inconclusive, PMP22 txn prim 10µM*, NLuc sat counter -19%, NLuc Km counter -2%, FLuc counter 3%, S16 viab conf -24% and PMP22 txn conf inconclusive.
